# An excerpt weighted towards active compounds, which were near 11% of everything screened.
# IMPase inh: qHTS Assay for Identifying the Cell-Membrane Permeable IMPase Inhibitors; Inositol monophosphatase 1 (Rattus norvegicus), P97697; 120,000 tested, under 10 active; inhibition (IP1 accumulation), % at 46.1 µM; CHO-M1 cells, IP1 accumulation, HTRF TR-FRET ratio; AID 901, 2007; active = well fitted curve in the direction sought with a large enough effect in the signal ratio, not every such curve was filed as active; inconclusive = small, poorly fitted or top-dose-only effect, or a change in a side signal; inactive = no such curve, though single readings can be large or run the other way; the % refers to the signal ratio;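 also: cells stimulated with carbachol in lithium chloride buffer; plate controls were DMSO basal wells for no effect and reference inhibitor wells for full effect; higher means more IMPase inhibition seen as more IP1 and lower FRET ratio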
# Target sequence (P97697 whole entry, looked up): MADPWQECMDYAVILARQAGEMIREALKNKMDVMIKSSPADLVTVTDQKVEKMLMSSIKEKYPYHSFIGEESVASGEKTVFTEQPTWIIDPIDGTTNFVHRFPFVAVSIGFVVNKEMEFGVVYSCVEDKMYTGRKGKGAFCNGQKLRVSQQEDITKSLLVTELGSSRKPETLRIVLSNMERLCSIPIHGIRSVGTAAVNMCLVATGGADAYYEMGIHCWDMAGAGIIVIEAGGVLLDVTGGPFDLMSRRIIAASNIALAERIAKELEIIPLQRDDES
#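 CHO-M1 cells (CHO stably expressing M1 receptor), compound up to 46 uM final, stimulated with carbachol (50 uM as added) in buffer with 50mM LiCl, pH 7.4, 30 min at 37C. Cytosolic IP1 read by TR-FRET; AC50 from Hill fits.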
# ALDH1A1 block: qHTS Assay for Inhibitors of Aldehyde Dehydrogenase 1 (ALDH1A1) | Purified ALDH1A1, NADH fluorescence, propionaldehyde substrate | Aldehyde dehydrogenase 1A1 (Homo sapiens), P00352 | actives 7.3% (n = 220,000) | AID 1030, 2008 | Potency, µM (top dose mostly 75.3 µM), for inactives: at the top dose activity, negative = inhibition, actives largely listed as inhibitors; active = well fitted inhibition curve with a large enough effect, not every such curve was filed as active; inconclusive = small, poorly fitted or top-dose-only effect, or another doubt; inactive = no such curve, though single readings can be large or run the other way;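 also: potency is read from the fitted curve at half-maximal effect; plate controls were no enzyme wells and a reference inhibitor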
# Target sequence (P00352 whole entry, looked up): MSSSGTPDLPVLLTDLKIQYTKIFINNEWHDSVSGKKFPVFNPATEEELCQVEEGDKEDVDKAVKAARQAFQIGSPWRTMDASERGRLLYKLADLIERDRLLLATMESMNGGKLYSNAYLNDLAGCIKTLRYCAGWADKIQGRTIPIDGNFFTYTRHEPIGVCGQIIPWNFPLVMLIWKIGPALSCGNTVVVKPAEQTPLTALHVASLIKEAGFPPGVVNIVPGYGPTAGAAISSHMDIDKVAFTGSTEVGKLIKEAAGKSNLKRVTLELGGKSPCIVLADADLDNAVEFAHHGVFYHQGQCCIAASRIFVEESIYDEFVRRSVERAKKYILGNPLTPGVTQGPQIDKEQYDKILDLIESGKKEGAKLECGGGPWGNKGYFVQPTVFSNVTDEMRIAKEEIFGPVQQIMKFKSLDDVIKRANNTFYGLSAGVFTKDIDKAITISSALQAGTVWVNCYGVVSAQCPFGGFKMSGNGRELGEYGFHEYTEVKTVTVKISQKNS
# PNC assembly inh: High Content Assay for Compounds that inhibit the Assembly of the Perinucleolar Compartment; PC3M PTB-GFP, PNC prevalence imaging, 16 h; stronger effect = lower value; activity change (PNC), negative = inhibition, % at 10 µM; actives 3.1% (n = 140,000); AID 2417, 2010;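 active = readout at or below -70, meaning at least 70% loss of cells showing the perinucleolar compartment, a nuclear body marking cancer cells; inconclusive = readout between -30 and a set limit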;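 also: plate controls were DMSO wells for no effect and camptothecin positive control wells for full effect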
#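 PC3M cells stably expressing PTB-GFP, 750–1000 cells/well, treated 16 h at 37 °C with compound (23 nl of library stock), in duplicate. After paraformaldehyde fixation and Hoechst stain, imaged at 20x; PNC prevalence scored by image analysis.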
# HPGD inh: qHTS Assay for Inhibitors of HPGD (15-Hydroxyprostaglandin Dehydrogenase); Potency, µM, without a hit: at the top dose activity change, negative = inhibition, most hits filed as inhibitors; actives 4.3% (n = 150,000); purified HPGD, NADH fluorescence kinetic, PGE2 substrate; active = well fitted inhibition curve with a large enough effect, not every such curve was filed as active; inconclusive = small, poorly fitted or top-dose-only effect, or another doubt; inactive = no such curve, though single readings can be large or run the other way; also: potency is read from the fitted curve at half-maximal effect
#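 20 nM HPGD preincubated 15 min at room temperature with compound in 50 mM Tris-HCl pH 8, 0.01% Tween 20. Started with 1 mM NAD+ and 30 uM prostaglandin E2; NADH fluorescence (360/450 nm) read 5 times over 30-s intervals, last minus first.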
# 12-hLO inh: qHTS Assay for Inhibitors of 12-hLO (12-human lipoxygenase). Polyunsaturated fatty acid lipoxygenase ALOX12 (Homo sapiens), P18054. purified 12-hLO, xylenol orange hydroperoxide absorbance. Potency, µM (highest dose often 57.1 µM), without a hit: at the highest dose activity change, negative = inhibition, most hits filed as inhibitors. actives 0.12% (n = 150,000). AID 1452, 2008; also: potency is read from the fitted curve at half-maximal effect; nearly all actives have a fitted effect of over 55% in size
#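 Xylenol orange chromogenic assay: hydroperoxide from 12hLO oxidises Fe(II), giving red-shifted Fe(III)-XO absorbance. Conditions: 150 nM enzyme, 40 uM arachidonic acid, 25 mM Hepes pH 7.0, 0.01% Triton X-100, 30 min, room temperature.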
# IMPase Li cell: qHTS Assay for Identifying the Cell-Membrane Permeable IMPase Inhibitors: Potentiation with Lithium; Potency, µM (doses to about 59.4 µM), inactives show top-dose activity, negative = IMPase inhibition, hits mostly inhibitors; CHO-M1 cells, IP1 TR-FRET (IP-One), carbachol + lithium; AID 1457, 2008; actives 0.35% (n = 210,000);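 also: IP1 builds up when IMPase is blocked and the TR-FRET signal falls; potency is read from the fitted curve at half-maximal effect; plate controls were basal vehicle for no effect and high inhibitor control for full effect; nearly all actives have a fitted effect of over 50% in size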
#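 CHO-M1, 2000 cells/well, 16–30 h culture; cpd + low Li+, 30 min 37C; lysis with d2-IP1/Eu-anti-IP1 Ab, 10 min RT; TR-FRET 665/620 ratio and 620 channel; AC50 via Hill.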
# Numbers without * were called inactive; u = inconclusive; x = no result shown; [ ] = remark or other dose. Unless noted, calls follow the shape of the dose curve; as a rule, active = well fitted curve in the direction sought with a large enough effect; inconclusive = small, poorly fitted or top-dose-only effect, or another doubt; inactive = no such curve, though single readings can be large; an effect the other way counts as inactive or inconclusive. Unless noted, % is scaled to controls: 0 for no effect and ±100 for the full control effect.
SMILES,IMPase inh,ALDH1A1 block,PNC assembly inh,HPGD inh,12-hLO inh,IMPase Li cell
CCN(CC)S(=O)(=O)c1ccc(C)c(NS(=O)(=O)c2cc(/C=C/C(=O)O)cc(OC)c2OC)c1,x,1%,x,x,x,1%
S=c1[nH]nc(-c2ccc3ccccc3n2)n1Cc1ccccc1,x,6%,24,11µM*,1%,-3%
O=C(c1ccc(NC(=S)NCc2ccco2)cc1)N1CCCCC1,x,22µM*,x,x,x,5%
CC(=O)Nn1cc2c(c1-c1ccccc1)c(=O)n(C)c(=O)n2C,-5,u,-138*,u,-3%,-7%[38.3 µM]
CC1Cc2ccccc2N1C(=O)CN(C)S(=O)(=O)c1cccc2cccnc12 (centres undefined),-2,-11%,18,-4%,1%,-9%[38.3 µM]
Cc1cc(C)nc(SCC(=O)N/N=C\c2sccc2C)n1,3,8%,67,-3%,-3%,1%[38.3 µM]
O=C(NCC1CCCO1)c1cc(C(=O)C2CCCCC2)c[nH]1 (centres undefined),x,-1%,x,x,x,-7%
CS(=O)(=O)CCCCN=C=S,x,u,x,-10%,0%,-7%
O=C(C=C=Nc1ccccc1)C(=O)N=C=Cc1ccccc1,x,4%,x,x,x,x
CC1(C)NC(=O)N(CC(O)CN2C(=O)NC(C)(C)C2=O)C1=O,-4,0%,u,-4%,1%,-16%[38.3 µM]
COc1ccc(C(C)=O)cc1COc1ccc(-n2cnnn2)cc1,-6,3.5µM*,-1,u,11%,-14%[38.3 µM]
NS(=O)(=O)c1cc(C(=O)OCC(=O)c2ccccc2)c(Cl)cc1Cl,x,16µM*,x,x,x,x
CCOC(=O)c1oc2ccccc2c1CN1CCCCC1,x,-4%,x,x,x,-1%
COc1cccc(CNC(=O)C2CCC(CNS(=O)(=O)c3ccc(Br)s3)CC2)c1 (centres undefined),9,x,x,x,x,x
Cc1ccc(C(=O)CSc2nc3cccnc3n2C)cc1,3,u,u,-17%,-5%,1%[38.3 µM]
Cc1nn(-c2ccccc2)c(Cl)c1/C=C1/C(=N)N2N=C(C(C)C)SC2=NC1=O,x,u,u,22µM*,-1%,-5%
CCOc1ccc(C(=O)c2cnc3ccccc3c2N2CCN(CC)CC2)cc1,x,8.9µM*,x,x,x,7%
CCCC[C@@H]1C[C@H]1C(NC(=O)c1ccco1)c1ccc(Cl)cc1 (some centres undefined),x,-7%,x,-10%,-5%,7%
CN(C)c1ncc2nc(-c3cc(F)cc(F)c3)c(=O)n(CCc3ccccc3)c2n1,x,u,x,x,x,-30%
Cc1cc(OC(=O)c2ccccc2Br)cc(=O)n1C,1,6%,23,13µM*,-1%,-15%[38.3 µM]
CCOC(=O)c1c(NC(=O)COC)sc(C(C)=O)c1C,-12,-3%,-6,u,0%,15%[38.3 µM]
Cc1cc(C)nc(NS(=O)(=O)c2ccc(NC(=O)c3ccc4c(c3)OCO4)cc2)n1,3,25µM*,-26,u,-2%,4%[38.3 µM]
CC1CCC2(CC1)NC(=O)N(CC(=O)N1CCc3ccccc3C1)C2=O (centres undefined),x,1%,x,x,x,-5%
COC(=O)c1ccc(C(/C=C/[C@@H](C)C(=O)NCc2ccc(OC)c(O)c2)NC(=O)OCc2ccccc2)cc1 (some centres undefined),x,u,x,-15%,-5%,5%
COc1ccc(NC(=O)N2CCCC3(CCN(C(=O)c4ccncc4)CC3)C2)cc1,x,u,x,-25%,-4%,32%
SMILES,IMPase inh,ALDH1A1 block,PNC assembly inh,HPGD inh,12-hLO inh,IMPase Li cell
COc1ccc(N2C(=O)CSC2c2cccs2)cc1 (centres undefined),x,u,-114*,-5%,0%,7%
Cc1noc(C)c1C(=O)N1CCC[C@@]2(CCN(c3cccc(-c4ccccc4)c3)C2)C1,x,-8%,x,-14%,-13%,16%
COC(=O)N1CCC2(CCCN(Cc3nccs3)C2)CC1,x,-2%,x,-2%,0%,22%
Cc1ccc(C2c3c(oc4ccccc4c3=O)C(=O)N2c2ccc(C)cn2)cc1 (centres undefined),2,x,x,x,x,x
COc1cc(CNCCc2ccccc2)cc(Cl)c1OCc1ccccc1,x,u,x,x,x,5%
CC(=O)O[C@H]1C(=O)[C@@]2(C)C([C@H](OC(=O)c3ccccc3)[C@]3(O)C[C@H](OC(=O)[C@H](O)[C@@H](NC(=O)c4ccccc4)c4ccccc4)C(C)=C1C3(C)C)[C@]1(OC(C)=O)CO[C@@H]1C[C@@H]2O (some centres undefined),x,6%,x,-23%,x,4%
COc1ccc(-n2c(Cc3cccn3C)nnc2SCC(=O)Nc2ccc3c(c2)OCO3)cc1,-2,14µM*,97,-18%,-1%,2%
Cc1cc(NC(=O)CSc2nc(-c3ccco3)cc(C(F)(F)F)n2)no1,-15,2%,-116*,-25%,13%,2%
CSc1ccccc1C(=O)NCC1CCCO1 (centres undefined),1,7%,12,16µM*,-2%,8%[38.3 µM]
CCCC(C(=O)NC1CCCC1)N(C(=O)Cn1nnc(-c2ccc(C)o2)n1)C1CCCC1 (centres undefined),5,25µM*,u,u,-10%,7%[38.3 µM]
O=C(/C=C/c1ccccc1)NCc1ccco1,x,6µM*,x,x,x,7%
O=C(Cn1c(=O)n(Cc2ccco2)c(=O)c2c3c(sc21)CCCCC3)Nc1ccccc1,-1,7.1µM*,6,u,u,0%[38.3 µM]
C/C(N)=C(/C#N)C(=O)CSc1nc2ccccc2c(=O)n1-c1ccc(C)cc1,5,u,-26,-20%,3%,u
COc1ccc(O[C@H]2C=C[C@@H](c3ccccc3)O[C@H]2COC(=O)CC/C(C)=N\O[C@@H](C)c2cn([C@H](CO)Cc3ccccc3)nn2)cc1,x,4%[13.5 µM],x,x,x,x
C=CCN1C(c2ccc(Br)cc2)=CS/C1=C(/C#N)c1nnc(N2CCOCC2)n1-c1ccccc1,x,3.2µM*,-11,6%,-13%,2%
O=C1/C(=C/c2c[nH]c3ccccc23)CCC/C1=C\c1c[nH]c2ccccc12,x,1.3µM*,14,-25%,-13%,17%
CC1CCCC(C)N1c1nnc(N)s1 (centres undefined),x,18%,51,28µM*,-6%,8%

# Screening results from PubChem.
